Experimental findings from the antibiotic and cytotoxicity screens of Wong et al. (2023) are described below.

The whole screen tested about 39,000 compounds, of which about 3,300 (8.5%) were called active. What follows is part of a selection rich in actives, with near analogues and random picks from the rest.

This test relates to HepG2. Kind of test: cytotoxicity call (relative viability < 0.9). To be noted: 10 µM.
Take `CCNC(=O)C[C@@H]1C=C[C@@H](NC(=O)C2CCOCC2)[C@@H](CO)O1`: the cytotoxicity call was “inactive”.
For `Cc1ccc(C(=O)N2c3ccccc3Sc3ccccc32)cc1` the value was “inactive”.
Under `COCC(=O)N[C@@H]1C=C[C@H](CC(=O)N2CCCCC2)O[C@@H]1CO` stands “inactive”; under `C[C@@H]1CN([C@H](C)CO)C(=O)c2cc(NC(=O)C3CCCCC3)ccc2O[C@H]1CN(C)C(=O)Nc1cccc2ccccc12`, “inactive”; under `C[C@H]1CCCCO[C@H](CN(C)Cc2ccc(C(F)(F)F)cc2)[C@@H](C)CN([C@@H](C)CO)C(=O)c2cc(NC(=O)CCC(F)(F)F)ccc2O1`, “active”.
Under `COc1ccc([Si](C)(C)[C@@H]2[C@@H](CC(=O)N(CCO)Cc3ccccc3)O[C@]3(C(=O)N(C)c4c(Br)cc(C)cc43)[C@H]2C)cc1` stands “inactive”; under `NNC(=O)CCCCCCC(=O)NO`, “inactive”.
On to `O=C(C[C@@H]1CC=CC[C@H](NC(=O)OCC2c3ccccc3-c3ccccc32)C(=O)O[C@H](c2ccccc2)CNC1=O)N[C@@H](CO)Cc1ccccc1`, for which the cytotoxicity call was “inactive”.
For `O=C(C[C@@H]1C=C[C@H](NS(=O)(=O)c2ccc(F)cc2)[C@@H](CO)O1)N1CCC(Cc2ccccc2)CC1` the value was “inactive”; for `COc1ccc(S(=O)(=O)N(C)C[C@H]2Oc3ccc(NC(=O)c4ccncc4)cc3CC(=O)N([C@H](C)CO)C[C@H]2C)cc1`, “inactive”.
Under `COc1ccc(NC(=O)Nc2ccc3c(c2)CC(=O)N([C@H](C)CO)C[C@@H](C)[C@H](CN(C)Cc2ccc(C(F)(F)F)cc2)O3)cc1` stands “inactive”; under `CC(C)C(C)C=CC(C)C1CCC2C3=CC=C4CC(O)CCC4(C)C3CCC21C` (stereo not given), “inactive”; under `O=C(C[C@H]1CC[C@H](NC(=O)c2cccnc2)[C@H](CO)O1)NCCN1CCCCC1`, “inactive”.
Under `NC(=O)[C@@H]1[C@H]2C(=O)O[C@H](c3ccccc3)[C@H](c3ccccc3)N2[C@H](c2ccc(OCCO)cc2)[C@@]12C(=O)Nc1ccc(C#CC3=CCCCC3)cc12` stands “inactive”.
For the compound `C[C@H](CO)N1C[C@H](C)[C@H](CN(C)Cc2ccc(C(=O)O)cc2)OCCCC[C@H](C)Oc2ccc(NS(=O)(=O)c3ccc(Cl)cc3)cc2C1=O`, the cytotoxicity call is “inactive”.
Under `O=C(C[C@@H]1C[C@@H]2c3cc(NC(=O)C4CCOCC4)ccc3O[C@@H]2[C@@H](CO)O1)NCc1cc(F)ccc1F` stands “inactive”.
Regarding `C[C@H]1CN([C@@H](C)CO)C(=O)c2cccc(NS(=O)(=O)c3ccc(Cl)cc3)c2O[C@@H]1CN(C)Cc1ccc(Oc2ccccc2)cc1`, the cytotoxicity call was “active”.
Under `CC1OC(n2cc(F)c(=O)[nH]c2=O)C(O)C1O` (stereo not given) stands “inactive”; under `Cc1noc(C)c1S(=O)(=O)Nc1ccc2c(c1)C(=O)N([C@@H](C)CO)C[C@H](C)[C@H](CN(C)S(=O)(=O)c1ccccc1)O2`, “inactive”; under `NNC(=O)CCCCCC(=O)NO`, “inactive”.
As for `CCS(=O)(=O)N1CC[C@]2(CC1)CN([C@@H](CO)c1[nH]c3cc(ccc3c12)OC)C(=O)Cc1ccccn1`, the cytotoxicity call is “inactive”.
For `C[C@@H]1CN([C@H](C)CO)C(=O)c2cc(C#CC3(O)CCCC3)cnc2O[C@@H]1CN(C)C(=O)CN(C)C` the value was “inactive”; for `COCC(=O)Nc1ccc2c(c1)OC[C@H](C)N(C(=O)Cc1cccnc1)C[C@H](C)[C@@H](OC)CN(C)C2=O`, “inactive”.
For `Cc1ccc(S(=O)(=O)Nc2ccc3c(c2)CC(=O)N([C@@H](C)CO)C[C@@H](C)[C@@H](CN(C)S(=O)(=O)c2c(C)noc2C)O3)cc1` the value was “inactive”; for `CC(C)CC#Cc1ccc2c(c1)O[C@@H](CN(C)C(=O)c1ccncc1)[C@H](C)CN([C@H](C)CO)S2(=O)=O`, “inactive”; for `C[C@@H]1CCCCO[C@H](CN(C)C)[C@H](C)CN([C@H](C)CO)C(=O)c2cc(NC(=O)Nc3ccc(C(F)(F)F)cc3)ccc2O1`, “active”.
For `CC(=O)Nc1nnc(S(N)(=O)=O)s1` the value was “inactive”; for `C[C@H]1CN([C@@H](C)CO)C(=O)Cc2cc(NS(=O)(=O)c3ccc(Cl)cc3)ccc2O[C@H]1CN(C)Cc1ccc(-c2ccccc2)cc1`, “active”.
As to `C[C@@H]1CCCCO[C@@H](CN(C)Cc2ccc3c(c2)OCO3)[C@H](C)CN([C@H](C)CO)C(=O)c2cc(NC(=O)NC3CCCCC3)ccc2O1`, the cytotoxicity call is “inactive”.
For `CC(C)NC(=O)N(C)C[C@H]1Oc2ccc(NS(=O)(=O)c3cccs3)cc2C(=O)N([C@H](C)CO)C[C@@H]1C` the value was “inactive”.
Under `O=C(C[C@@H]1C[C@H]2c3cc(NC(=O)Nc4ccccc4)ccc3O[C@H]2[C@H](CO)O1)NCCN1CCCCC1` stands “inactive”; under `Cc1noc(C)c1S(=O)(=O)Nc1ccc2c(c1)CC(=O)N([C@H](C)CO)C[C@H](C)[C@H](CN(C)S(=O)(=O)c1cn(C)cn1)O2`, “inactive”; under `Cc1ccc(S(=O)(=O)N(C)C[C@H]2OCCCC[C@H](C)Oc3ccc(NC(=O)Nc4cccc5ccccc45)cc3C(=O)N([C@@H](C)CO)C[C@@H]2C)cc1`, “inactive”.
For `O=C(O)c1ccc(/C2=C3\C=CC(=N3)/C(c3ccc(C(=O)O)cc3)=c3/cc/c4[n]3[Mn+][n]3c2ccc3/C(c2ccc(C(=O)O)cc2)=C2/C=CC(=N2)\C=4c2ccc(C(=O)O)cc2)cc1` the value was “inactive”; for `CCCCCOc1ccc(-c2cc(-c3ccc(C(=O)N[C@H]4C[C@@H](O)[C@@H](O)NC(=O)[C@H]5[C@@H](O)[C@@H](C)CN5C(=O)[C@H]([C@@H](O)CC(N)=O)NC(=O)[C@H]([C@@H](O)[C@@H](O)c5ccc(O)c(OS(=O)(=O)O)c5)NC(=O)[C@H]5C[C@@H](O)CN5C(=O)[C@H]([C@@H](C)O)NC4=O)cc3)no2)cc1`, “inactive”; for `C[C@@H]1CCCCO[C@@H](CN(C)S(=O)(=O)c2ccc(F)cc2)[C@@H](C)CN([C@H](C)CO)C(=O)c2cc(NS(C)(=O)=O)ccc2O1`, “inactive”.
Regarding `COc1ccc(NC(=O)Nc2cccc3c2O[C@H](CN(C)C(=O)Nc2cccc4ccccc24)[C@H](C)CN([C@H](C)CO)C3=O)cc1`, the cytotoxicity call was “active”.
For `O=C(CN1CCOCC1)NCC[C@H]1CC[C@@H](NC(=O)Cc2ccccn2)[C@@H](CO)O1` the value was “inactive”.
For `C[C@H]1CCCCO[C@H](CN(C)C(=O)c2ccccc2)[C@@H](C)CN([C@@H](C)CO)C(=O)c2cc(NC(=O)CCC(F)(F)F)ccc2O1` the value was “inactive”.
Under `Cc1n[nH]c(N/N=C/c2ccccn2)nc1=O` stands “active”; under `Cc1ccc(S(=O)(=O)Nc2ccc3c(c2)CC(=O)N([C@@H](C)CO)C[C@H](C)[C@H](CN(C)Cc2ccc(C(F)(F)F)cc2)O3)cc1`, “inactive”.
Consider `COc1ccc(S(=O)(=O)Nc2ccc3c(c2)[C@@H]2C[C@H](CC(=O)NCC4CC4)O[C@H](CO)[C@@H]2O3)cc1`, for which the cytotoxicity call is “inactive”.
For `COCCNC(=O)C[C@H]1CC[C@@H]2[C@H](COC[C@@H](O)CN2C(=O)Nc2ccccc2OC)O1` the value was “inactive”.
For `C[C@H](CO)N1C[C@H](C)[C@H](CN(C)C(=O)c2ccncc2)Oc2cc(C#Cc3ccncc3)ccc2S1(=O)=O` the value was “active”; for `C[C@@H]1CN([C@H](C)CO)S(=O)(=O)c2ccc(C#CCN(C)C)cc2O[C@H]1CN(C)C(=O)CN(C)C`, “inactive”.
For `COc1ccc(NC(=O)Nc2ccc3c(c2)C(=O)N([C@@H](C)CO)C[C@@H](C)[C@@H](CN(C)C(=O)Cc2ccccc2)OCCCC[C@H](C)O3)cc1` the value was “inactive”; for `Cc1c2oc3c(C)ccc(C(=O)N[C@@H]4C(=O)N[C@H](C(C)C)C(=O)N5CCC[C@H]5C(=O)N(C)CC(=O)N(C)[C@@H](C(C)C)C(=O)O[C@@H]4C)c3nc-2c(C(=O)N[C@@H]2C(=O)N[C@H](C(C)C)C(=O)N3CCC[C@H]3C(=O)N(C)CC(=O)N(C)[C@@H](C(C)C)C(=O)O[C@@H]2C)c(N)c1=O`, “active”.
As to `COc1ccc(NC(=O)N(C)C[C@H]2OCc3cnnn3CCCC(=O)N([C@H](C)CO)C[C@H]2C)c(OC)c1`, the cytotoxicity call was “inactive”.
For `C[C@H]1CN([C@@H](C)CO)C(=O)c2cccc(NC(=O)C3CCCCC3)c2O[C@@H]1CN(C)Cc1ccc(C(F)(F)F)cc1` the value was “inactive”; for `C[C@H]1CCCCO[C@H](CN(C)C(=O)Nc2cccc3ccccc23)[C@@H](C)CN([C@@H](C)CO)C(=O)c2cc(NC(=O)c3ccncc3)ccc2O1`, “inactive”; for `C[N+](C)(C)CCCC[C@@H]1NC(=O)[C@@H]2C[C@H](C(=O)NCCCCCCNC(=O)CS)[C@H](c3ccc(O)cc3)N2C1=O`, “inactive”.
For `Cc1noc(C)c1S(=O)(=O)Nc1ccc2c(c1)C(=O)N([C@H](C)CO)C[C@@H](C)[C@H](CN(C)C(=O)Nc1ccc(C(F)(F)F)cc1)OCCCC[C@@H](C)O2` the value was “active”; for `C[C@H]1CN([C@@H](C)CO)C(=O)c2cc(C#Cc3ccc(F)cc3)cnc2O[C@H]1CN(C)Cc1ccccn1`, “inactive”; for `C[C@@H]1CCCCO[C@@H](CN(C)Cc2ccc3c(c2)OCO3)[C@@H](C)CN([C@H](C)CO)C(=O)c2cc(NC(=O)Nc3ccc4c(c3)OCO4)ccc2O1`, “inactive”.
As for `C[C@@H]1CN([C@H](C)CO)S(=O)(=O)c2ccc(C#Cc3ccncc3)cc2O[C@H]1CN(C)C(=O)C1CCCCC1`, the cytotoxicity call was “active”.
For `C[C@@H]1CCCCO[C@@H](CN(C)CC2CCCCC2)[C@@H](C)CN([C@@H](C)CO)C(=O)c2cc(NC(=O)CCC(F)(F)F)ccc2O1` the value was “inactive”.
Under `Cc1ccc(S(=O)(=O)N(C)C[C@@H]2Oc3ccc(NS(=O)(=O)c4c(C)noc4C)cc3C(=O)N([C@H](C)CO)C[C@H]2C)cc1` stands “inactive”; under `NC(=O)CCC(N)C(=O)O` (stereo not given), “active”; under `CC#CCn1c(N2CCC[C@@H](N)C2)nc2c1c(=O)n(Cc1nc(C)c3ccccc3n1)c(=O)n2C`, “active”.
Under `COc1ccc(S(=O)(=O)N(C)C[C@@H]2Oc3ccc(NC(=O)Nc4cccc(C(F)(F)F)c4)cc3CC(=O)N([C@@H](C)CO)C[C@@H]2C)cc1Cl` stands “active”.
On to `O=C(C[C@H]1C[C@@H]2c3cc(NS(=O)(=O)c4ccc(F)cc4)ccc3O[C@@H]2[C@@H](CO)O1)NCc1ccc(Oc2ccccc2)cc1`, for which the cytotoxicity call is “active”.
For `CS(=O)(=O)Nc1ccc2c(c1)[C@@H]1C[C@@H](CC(=O)NCc3ccc(-c4ccccc4)cc3)O[C@@H](CO)[C@@H]1O2` the value was “inactive”.
Turning to `CCCN(C)C[C@H]1OCCCC[C@@H](C)Oc2ccc(NS(=O)(=O)c3ccc(Cl)cc3)cc2C(=O)N([C@@H](C)CO)C[C@H]1C`, the cytotoxicity call was “active”.
Under `C[C@H](CO)N1C[C@H](C)[C@@H](CN(C)S(=O)(=O)c2cn(C)cn2)Oc2ccc(NC(=O)C3CC3)cc2CC1=O` stands “inactive”.
On to `C[C@@H]1CN([C@H](C)CO)C(=O)c2cc(NS(=O)(=O)c3cccs3)ccc2O[C@@H](C)CCCCO[C@H]1CN(C)Cc1ccccc1`, for which the cytotoxicity call is “inactive”.
